Screens deposited in PubChem by Broad Institute.
In the library only some 1.2% were active in any assay of this set; here they are far more common.
N-glyco inh: increase of ERlucT glycosylation luciferase signal, primary screen, N-linked glycosylation inhibitor project, D54 ERlucT cells, luminescence, set 2; reporter increase, % at 12.5 µM; hit rate 0.23% among 360,000; AID 588692, 2011; D54 ERlucT glycosylation luciferase reporter, 24 h; percent of 100 nM tunicamycin response;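 active = mean luciferase reporter signal, scaled so untreated is 0 and the glycosylation-blocking control 100, at or above a set limit in every replicate; inconclusive = mean reaches the limit but not every replicate does; inactive = mean below the limit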;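 note: luciferase carries N-glycosylation sites so blocking glycosylation raises the light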
AF4-AF9 inh: inhibitors of AF4 peptide binding to AF9, primary screen, biochemical, AlphaScreen, biotin-AF4 peptide, FLAG-AF9, single point | AID 651704, 2012 | inhibition, % at 10 µM | hit rate 0.47% among 350,000;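 active = every replicate reaching a set inhibition limit, whatever the replicate mean, cut at about 25% in these data; inconclusive = mean inhibition reaches that limit but some replicates miss it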
CASP6 VEID inh: human caspase-6 inhibitors, primary screen, biochemical, VEID-R110 fluorescence, single point, set 2; AID 686996, 2013; hit rate 0.53% among 350,000; inhibition, % at 12.5 µM; P55212; purified caspase-6, Z-VEID-R110 cleavage fluorescence;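 active = mean inhibition across replicates at least about 35%, with every replicate also reaching that limit, limit read from the data; inconclusive = only one of the two criteria met; inactive = neither criterion met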
Target sequence (P55212 24-179 limits assumed): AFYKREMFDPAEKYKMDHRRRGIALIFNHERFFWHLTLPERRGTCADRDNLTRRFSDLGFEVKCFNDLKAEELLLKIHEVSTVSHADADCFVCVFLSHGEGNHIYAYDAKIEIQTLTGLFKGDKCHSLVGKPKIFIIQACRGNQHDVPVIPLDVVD
Target sequence (P55212 194-293 limits assumed): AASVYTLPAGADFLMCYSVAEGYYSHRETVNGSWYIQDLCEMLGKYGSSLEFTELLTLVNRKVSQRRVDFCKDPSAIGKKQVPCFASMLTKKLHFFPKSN
RAD52 inh: RAD52 DNA annealing inhibitors, primary screen, biochemical, FRET, single point, set 2. DNA repair protein RAD52 homolog (Homo sapiens), P43351. recombinant RAD52 DNA annealing, FRET fluorescence. inhibition, % at 18.7 µM. hit rate 0.46% among 360,000. AID 651710, 2012;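 active = every replicate showing at least 50% inhibition; inconclusive = mean inhibition at least 50% but not in every replicate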
Target sequence (P43351 whole entry, looked up): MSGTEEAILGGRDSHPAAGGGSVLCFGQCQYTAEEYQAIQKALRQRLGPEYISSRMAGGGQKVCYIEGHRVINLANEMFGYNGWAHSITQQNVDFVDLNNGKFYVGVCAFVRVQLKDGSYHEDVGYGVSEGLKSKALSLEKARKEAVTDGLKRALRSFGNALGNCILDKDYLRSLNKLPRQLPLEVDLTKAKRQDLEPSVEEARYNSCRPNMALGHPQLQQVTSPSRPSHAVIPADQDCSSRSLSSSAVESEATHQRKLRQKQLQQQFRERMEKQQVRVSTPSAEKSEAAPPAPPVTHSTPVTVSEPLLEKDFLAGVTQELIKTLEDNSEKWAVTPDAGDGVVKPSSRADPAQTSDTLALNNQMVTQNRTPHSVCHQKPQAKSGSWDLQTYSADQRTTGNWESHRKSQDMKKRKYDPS
RAD54 branch: inhibitors of human RAD54 branch migration, primary screen, biochemical, fluorescence, single point; inhibition, % at 10.4 µM; DNA repair and recombination protein RAD54-like (Homo sapiens), Q92698; hit rate 0.14% among 360,000; RAD54 Holliday junction branch migration, FAM/BHQ fluorescence; AID 602329, 2012;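 active = mean normalized replicate activity at least 40 and at least half of replicates scoring 40 or more; inconclusive = only one of the two criteria met; inactive = mean below 40 and under half of replicates reaching 40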;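 note: inhibitors cause a drop in the FAM fluorescence signal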
AlphaScreen intf: AlphaScreen signal interference counter-screen, dose response, artefact control, biochemical, cherry-picked samples, luminescence | shares compounds with AF4-AF9 inh | AC50, µM (highest dose often 12 µM) | hit rate 45% among 530 | AID 720494, 2013; cut-off not given, nearly all actives have AC50 up to about 14 µM
Large screens that a line does not name were inactive (follow-up assays come after a bar, where shown).

C[C@@H]1CN([C@H](C)CO)C(=O)c2cc(/C=C/c3ccccc3)cnc2O[C@H]1CN(C)C(=O)Nc1ccc(C(F)(F)F)cc1	none (no result: N-glyco inh)
CCN(CC)CCNC(=O)c1cc2c(=O)n(CC)c3ccccc3c2s1	none
C[C@@H]1CCCCO[C@@H](CN(C)Cc2ccc3c(c2)OCO3)[C@H](C)CN([C@@H](C)CO)C(=O)c2cc(NS(=O)(=O)c3ccc(Cl)cc3)ccc2O1	none (no result: N-glyco inh)
O=C(C[C@H]1C=C[C@H](NC(=O)C2CCC2)[C@@H](CO)O1)NCc1ccncc1	none (no result: N-glyco inh)
CCN(CC)c1ccc(/C=C/c2ccc3ccc(OC)cc3[n+]2CC)cc1	AF4-AF9 inh 58.8 | AlphaScreen intf 5.22µM
CC(C)CC#Cc1ccc2c(c1)O[C@@H](CN(C)C(=O)Nc1ccccc1)[C@@H](C)CN([C@@H](C)CO)S2(=O)=O	none (no result: N-glyco inh)
C[C@@H]1CCCCO[C@@H](CN(C)S(=O)(=O)c2ccccc2)[C@@H](C)CN([C@@H](C)CO)C(=O)c2cc(NS(=O)(=O)c3cccs3)ccc2O1	none (no result: N-glyco inh)
CC(C)C#Cc1ccc2c(c1)O[C@H](CN(C)C(=O)NC(C)C)[C@@H](C)CN([C@@H](C)CO)S2(=O)=O	none (no result: N-glyco inh, AF4-AF9 inh, CASP6 VEID inh, RAD52 inh)
Nc1ccccc1Nc1cc(-c2ccccc2)nn1-c1cccc(Cl)c1	AF4-AF9 inh 31.4 (no result: RAD54 branch) | AlphaScreen intf inactive
C[C@H]1CCCCO[C@H](CN(C)Cc2ccc(Cl)c(Cl)c2)[C@@H](C)CN([C@@H](C)CO)C(=O)c2cc(N(C)C)ccc2O1	AF4-AF9 inh 62.7 (no result: N-glyco inh) | AlphaScreen intf 12.8µM
CC(=O)Nc1ccc(NC(=O)CSc2ncc(C(=O)Nc3ccccc3)c(=O)n2C)cc1	none
Cc1nn(-c2ccccc2)c(Cl)c1/C=C1\C(=O)N(C)C(=S)N1C	AF4-AF9 inh 40.2 (no result: RAD54 branch) | AlphaScreen intf inactive
O=C(CN1CCCC1)N/N=C/c1c(O)ccc2ccccc12	AF4-AF9 inh 38.4 | AlphaScreen intf 5.72µM
Cc1ccc2c(c1)C1CN(C)CCC1N2Sc1ccccc1[N+](=O)[O-] (centres undefined)	AF4-AF9 inh 35.4 (no result: RAD54 branch) | AlphaScreen intf 9.3µM
Oc1ccc(O)c(C=NNC(=S)NC2CC3CC2C2C=CCC32)c1 (centres undefined)	AF4-AF9 inh 35.0 | AlphaScreen intf 12.1µM
C[C@@H]1CN([C@@H](C)CO)C(=O)c2cc(C#CC3CC3)cnc2O[C@H]1CN(C)Cc1ccccn1	none (no result: N-glyco inh)
Fc1ccc([C@@H]2CCNC[C@H]2COc2ccc3c(c2)OCO3)cc1	AF4-AF9 inh 33.5 | AlphaScreen intf inactive
CNC(=O)C[C@@H]1CC[C@@H]2[C@H](COc3ccc(NC(=O)Nc4ccccc4OC)cc3C(=O)N2C)O1	none (no result: N-glyco inh)
Cc1c(N=C2C=CC(=O)c3ccccc32)c(=O)n(-c2ccccc2)n1C	AF4-AF9 inh 34.7 (no result: RAD54 branch) | AlphaScreen intf inactive
O=C(C[C@@H]1CC[C@H]2[C@@H](COC[C@@H](O)CN2C(=O)Nc2ccc(Cl)cc2)O1)NCc1ccncn1	none (no result: N-glyco inh)
CC[n+]1c(/C=C/c2ccc(N(C)C)cc2)ccc2ccccc21	AF4-AF9 inh 49.7 (no result: RAD54 branch) | AlphaScreen intf 5.84µM
CSc1nc(NCC(C)C)c2c3c(sc2n1)CN(C)CC3	none (no result: AF4-AF9 inh, CASP6 VEID inh, RAD52 inh)
CC(=O)OCCNc1cc(N2CCN(C)CC2)c2noc3c2c1C(=O)c1ccccc1-3	AF4-AF9 inh 85.7 | AlphaScreen intf 8.57µM
CN1CCCC1CCNc1ccc2oc3ccccc3c(=O)c2c1 (centres undefined)	none (no result: N-glyco inh, RAD54 branch)
Cc1[nH]n(-c2ccccc2)c(=O)c1N=Nc1c(O)cc(S(=O)(=O)N(C)C)c2ccccc12	AF4-AF9 inh 50.1 | AlphaScreen intf inactive
C[C@H]1CCCCO[C@@H](CN(C)Cc2ccncc2)[C@@H](C)CN([C@@H](C)CO)C(=O)c2cc(NC(=O)c3ccncc3)ccc2O1	none (no result: N-glyco inh)
COc1ccc(NC2CCCN(Cc3cccc4cnccc34)C2)cc1OC (centres undefined)	AF4-AF9 inh 26.1 | AlphaScreen intf inactive
CN(C)c1ccc(NC(=S)c2ccccn2)cc1	AF4-AF9 inh 48.7 | AlphaScreen intf inactive
COc1ccc(S(=O)(=O)N(C)C[C@@H]2OCCCC[C@H](C)Oc3ccc(NC(=O)C4CCCCC4)cc3C(=O)N([C@@H](C)CO)C[C@@H]2C)cc1	none (no result: N-glyco inh)
CC1C/C(=C/c2cccs2)C(=O)/C(=C/c2cccs2)C1 (centres undefined)	AF4-AF9 inh inconclusive (no result: RAD54 branch) | AlphaScreen intf inactive
O=C(C[C@H]1CC[C@H](NC(=O)Nc2cc(F)ccc2F)[C@@H](CO)O1)NCCCN1CCOCC1	none (no result: N-glyco inh)
Cc1noc(C)c1NC(=O)N(C)C[C@@H]1OCCCC[C@@H](C)Oc2ccc(NC(=O)Nc3ccc(F)cc3)cc2C(=O)N([C@@H](C)CO)C[C@H]1C	none (no result: N-glyco inh)
C(=C\c1ccncc1)/c1ccncc1	none (no result: RAD54 branch) | AlphaScreen intf inactive
C[C@@H]1CN([C@@H](C)CO)C(=O)Cc2cc(NS(=O)(=O)c3ccc(F)cc3)ccc2O[C@@H]1CN(C)Cc1ccc(Oc2ccccc2)cc1	none (no result: N-glyco inh)
NC(N)=NCCCS(=O)(=O)Nc1ccc(Nc2c3ccccc3nc3cc([N+](=O)[O-])ccc23)cc1	AF4-AF9 inh 78.3 (no result: RAD54 branch) | AlphaScreen intf 5.58µM
COc1ccc(N2CCN(CCCNC(=O)C(=O)c3c(C)n(C)c4ccccc34)CC2)cc1	AF4-AF9 inh 37.0 | AlphaScreen intf inactive
C[C@@H]1CN([C@H](C)CO)S(=O)(=O)c2ccc(C3=CCCC3)cc2O[C@@H]1CN(C)S(=O)(=O)c1cn(C)cn1	none (no result: N-glyco inh)
C[C@H]1CN([C@@H](C)CO)C(=O)c2cc(N(C)C)ccc2O[C@@H]1CN(C)Cc1ccc(Cl)c(Cl)c1	AF4-AF9 inh 28.5 (no result: N-glyco inh) | AlphaScreen intf inactive
Cc1[nH]c2ccccc2c1C(C#N)(C#N)C1C(=O)c2ccccc2C1=O	AF4-AF9 inh 65.2 | AlphaScreen intf 2.04µM
COc1ccc(C2CC(=O)Oc3c(C(CCN4CCCC(C)C4)c4ccc(N(C)C)cc4)c(OC)cc(OC)c32)cc1 (centres undefined)	AF4-AF9 inh 44.1 | AlphaScreen intf 1.83µM
COc1cc(C2CC(=O)Oc3c(C(CCN4CCOCC4)c4ccc(N(C)C)cc4)c(OC)cc(OC)c32)cc(OC)c1OC (centres undefined)	AF4-AF9 inh 40.3 | AlphaScreen intf 10.8µM
C[C@@H]1CCCCO[C@H](CN(C)C)[C@H](C)CN([C@@H](C)CO)C(=O)c2cc(NC(=O)CCC(F)(F)F)ccc2O1	none (no result: N-glyco inh)
C[C@@H]1CN([C@H](C)CO)C(=O)Cc2cc(N(C)C)ccc2O[C@@H]1CN(C)Cc1ccc(Cl)c(Cl)c1	AF4-AF9 inh 31.2 (no result: N-glyco inh) | AlphaScreen intf inactive
CN(C)Cc1cc(OCc2ccccc2)cc(CN(C)C)c1O	none
COCc1cc(=O)n2[nH]c(-c3ccco3)cc2n1	none
Cn1ccc2c(N3CCCCCC3)cc3c(c21)C1CCC3C1 (centres undefined)	AF4-AF9 inh 31.2 | AlphaScreen intf inactive
